PubChem BioAssay AID892 (National Center for Advancing Translational Sciences (NCATS), 2007)
Hit rate of the full screen: of about 75,000 compounds, about 20 (0.03%) were called active. Calls come from the whole dose curve; as a rule, active = well fitted inhibition curve with a large enough effect; inconclusive = small, poorly fitted or top-dose-only effect; inactive = no such curve, though single readings can be large or run the other way. A selection follows.

These compounds were tested against Breast cancer type 1 susceptibility protein (Homo sapiens) (UniProt P38398) (assay: qHTS Assay for Inhibitors of BRCT-Phosphoprotein Interaction (Red Fluorophore)). Details: BRCT-phosphopeptide binding, red fluorescence polarization; series mostly up to 76.9 µM; activity change, negative = inhibition: at the top concentration.
Description: NIH Molecular Libraries Screening Centers Network [MLSCN]
NIH Chemical Genomics Center [NCGC]
PI Name: Natarajan, Amarnath; University of Texas
A complex of BRCT (C-terminal portion of BRCA1, MW ~35 kDa, His-tagged) and fluorescently labeled pBACH1 phosphorylated 10 aa peptide fragment of BACH1, a helicase implicated in DNA repair, is incubated with library members. Inhibitors of BRCT-pBACH1 binding are detected by a decrease in the fluorescence polarization (FP) of the fluorophore. In order to minimize the effect of fluorescence artifacts and to increase the overall robustness of the screen, the compound library members were incubated in separate reactions with rhodamine-labeled probe-protein complexes. Protein and labeled probes were supplied by Dr. Amarnath Natarajan, Department of Pharmacology and Toxicology, University of Texas Medical Branch Galveston, TX.
Assay Buffer: 16mM Na2HPO4, 4 mM NaH2PO4, 150 mM NaCl, 1 mM EDTA, 1 mM DTT, 0.02% NaN3, and 0.01% Tween 20 at pH 7.3.
Assay Controls: 100 nM TAMRA labeled decapeptide dispensed into columns 3 and 4 to generate negative control (full inhibition of
binding, -100 % activity). 100 nM labeled decapeptide/100 nM protein in columns 1, 2, 5 - 48. Titration of unlabeled decapeptide control (from 10 mM, then 1:2 dilution in duplicate) pin-transferred to column 2, rows 1 to 16. Column 1 is neutral.
Three uL of reagents were dispensed to 1536-well Greiner black solid-bottom plates. Compounds and controls (23 nL) were transferred via Kalypsys PinTool. The plates were incubated for 12 min at room temperature, and then read on ViewLux (Perkin-Elmer) High-throughput CCD imager using BODIPY for the rhodamine-labeled decapeptide probe polarization filter sets. During dispense, reagent bottles were kept submerged into 4 deg C water bath and all liquid lines were covered with aluminum foil to minimize probe and protein degradation. All screening operations were performed on a Kalypsys robotic system (Kalypsys, Inc., San Diego, CA) containing one RX-130 and two RX-90 anthropomorphic robotic arms. The timing and order of assay plates passing through the screening system were adjusted such that each compound library plate was assayed against the fluorescein- and rhodamine-labeled assay systems at immediately adjacent time points.
% is set by controls: 0 for no effect and ±100 for the full control effect.

Sequence of Breast cancer type 1 susceptibility protein (Homo sapiens) (P38398 whole entry, looked up): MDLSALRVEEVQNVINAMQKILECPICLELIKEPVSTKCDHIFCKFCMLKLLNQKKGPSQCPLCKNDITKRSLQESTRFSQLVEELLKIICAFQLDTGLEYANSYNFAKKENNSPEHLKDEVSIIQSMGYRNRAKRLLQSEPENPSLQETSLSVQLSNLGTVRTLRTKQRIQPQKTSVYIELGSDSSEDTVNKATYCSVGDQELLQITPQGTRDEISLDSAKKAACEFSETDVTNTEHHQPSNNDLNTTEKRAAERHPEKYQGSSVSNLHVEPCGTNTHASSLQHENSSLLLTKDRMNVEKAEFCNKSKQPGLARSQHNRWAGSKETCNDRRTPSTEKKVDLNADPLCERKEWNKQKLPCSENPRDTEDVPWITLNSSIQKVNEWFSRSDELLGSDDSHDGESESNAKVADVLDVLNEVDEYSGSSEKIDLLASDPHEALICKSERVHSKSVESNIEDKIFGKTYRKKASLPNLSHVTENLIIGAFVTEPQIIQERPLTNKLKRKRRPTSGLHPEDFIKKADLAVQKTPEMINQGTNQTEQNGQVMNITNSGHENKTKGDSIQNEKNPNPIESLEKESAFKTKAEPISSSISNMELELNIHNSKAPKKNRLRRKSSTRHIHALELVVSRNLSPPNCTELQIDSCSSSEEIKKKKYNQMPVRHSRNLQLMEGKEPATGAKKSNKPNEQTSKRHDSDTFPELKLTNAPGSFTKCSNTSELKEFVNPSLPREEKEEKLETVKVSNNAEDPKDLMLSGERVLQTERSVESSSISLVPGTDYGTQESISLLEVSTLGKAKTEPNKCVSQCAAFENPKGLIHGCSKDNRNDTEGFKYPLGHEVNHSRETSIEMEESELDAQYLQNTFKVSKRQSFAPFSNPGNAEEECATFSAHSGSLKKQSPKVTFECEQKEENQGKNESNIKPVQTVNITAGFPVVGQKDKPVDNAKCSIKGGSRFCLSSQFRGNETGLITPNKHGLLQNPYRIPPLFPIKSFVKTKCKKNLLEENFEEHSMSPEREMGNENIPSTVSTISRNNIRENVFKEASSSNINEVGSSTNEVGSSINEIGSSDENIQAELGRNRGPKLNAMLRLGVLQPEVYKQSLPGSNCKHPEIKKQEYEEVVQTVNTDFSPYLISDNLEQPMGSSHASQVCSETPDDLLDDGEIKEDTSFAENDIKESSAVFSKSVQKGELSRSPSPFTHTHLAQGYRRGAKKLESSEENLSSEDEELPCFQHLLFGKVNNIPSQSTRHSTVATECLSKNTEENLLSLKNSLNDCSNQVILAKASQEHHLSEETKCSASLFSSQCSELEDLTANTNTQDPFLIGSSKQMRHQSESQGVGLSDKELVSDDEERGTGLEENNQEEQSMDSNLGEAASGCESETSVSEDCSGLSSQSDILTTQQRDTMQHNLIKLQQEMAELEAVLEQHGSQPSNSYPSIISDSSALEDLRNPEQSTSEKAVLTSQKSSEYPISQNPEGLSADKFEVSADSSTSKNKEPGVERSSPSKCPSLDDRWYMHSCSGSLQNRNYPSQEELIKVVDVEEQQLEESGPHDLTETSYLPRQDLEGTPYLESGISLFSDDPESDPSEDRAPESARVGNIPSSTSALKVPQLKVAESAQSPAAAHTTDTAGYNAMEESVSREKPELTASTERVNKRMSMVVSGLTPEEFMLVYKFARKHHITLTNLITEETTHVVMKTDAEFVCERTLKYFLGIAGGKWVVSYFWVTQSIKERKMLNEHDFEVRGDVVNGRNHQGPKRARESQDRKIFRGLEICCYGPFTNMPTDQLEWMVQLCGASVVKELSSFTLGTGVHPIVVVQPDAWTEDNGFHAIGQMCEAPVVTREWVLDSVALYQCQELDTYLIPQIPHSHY

Activity change, negative = inhibition, inactive:
CO/N=C\[C@@H](C)[C@H](OCc1ccccc1)C(C)C -2.08% [at 15.4 µM], Cc1cccc(-c2cc(=O)c3cc(C)ccc3o2)c1 -3.67%, Cc1cnc(NC(=O)CSc2nnc(-c3ccc(Cl)cc3Cl)n2N)s1 1.12%, CCn1nnc(NC(=O)c2cc(Cl)c(OC)c(Cl)c2)n1 0.626%, O=C(CSc1nnc2scc(-c3ccc(F)cc3)n12)NCc1ccco1 -3.16%, O=C(CSc1nnc2ccccn12)c1ccccc1 -0.613%, CN(C)/C=N/c1cc(=O)n(C)c(=O)n1CC1CC1 0.302%, CCn1c(CSc2nncn2-c2ccc(OC)cc2)nc2cc(S(=O)(=O)N(C)C)ccc21 -0.0262%, Cc1ccc(C(=O)Nc2nnc(-c3ccncc3)s2)o1 -0.503%, CCCN(CCC)C(=O)C1c2ccccc2Oc2ccccc21 -2.75%, O=C(NCCc1ccco1)c1nn(Cc2ccccc2)c(=O)c2ccccc12 -1.11%, COC(=O)c1c(NC(=O)CSc2nncs2)sc2c1CCCCC2 -0.0838%, CCOC(=O)N1CCN(C(=O)c2nn(-c3ccc(C)cc3)c(=O)c3c2c2ccccc2n3C)CC1 0.678%, CCOC(=O)c1nnn(CC(=O)Nc2cccc(F)c2)c1C(=O)OCC -0.331%, CCC1=C(OC(=O)N(CC)CC)N2C(=O)OC(=NCC3CC3)[C@]2(C)[C@H]2C1=CC[C@H]1C(=O)N(CC(=O)OC)C(=O)[C@H]12 -1.92%, COc1ccc(C(=O)NCc2cn3ccccc3n2)cc1 0.842%, COc1cccc(-c2cc(NCCc3c[nH]c4ccc(OC)cc34)ncn2)c1 -0.197%, COCCNC(=O)CSc1nc2c(n1-c1ccccc1)CCCC2 0.0626%, COc1ccccc1N=C1SC(C)CN1C(=O)C1CCC1 (centres undefined) 1.07%, Cc1ccc2[nH]c3c(c2c1)CN(C(=O)CN1CCN(c2ccccc2)CC1)CC3 -1.58%, CC(NC(=O)c1cc(-c2ccccc2)on1)c1ccccc1 (centres undefined) -1.69%, O=S(=O)(c1cccs1)N1CCN(Cc2ccccc2)CC1 0.716%, CCCC(=O)Nc1nnc(CC(=O)OCC)s1 -0.653%, N#CC1=C(SCc2ccccc2)NC(=O)C(C#N)C12CCCC2 (centres undefined) 0.43%, Cc1cc(N(C)C)cc(C)[n+]1[O-] -0.606%, CC(C)(C)NC(=O)c1cc(NC(=O)c2ccco2)cc(NC(=O)c2ccco2)c1 0.733%, Cc1ccc2nc(NC(=O)C3CCN(S(=O)(=O)c4ccc5c(c4)oc(=O)n5C)CC3)sc2c1 0.323%, COC(=O)[C@@H]1C[C@@]2(O)[C@H](O)[C@H](O)[C@H](O)C[C@H]2N1Cc1ccc(C)s1 -0.918%, COC(=O)Nc1nc2ccc(Sc3ccccc3)cc2[nH]1
